Experimental findings from PubChem BioAssay (NCATS) are described below.

Inconclusive results are not listed. Where a call stands in place of a potency, no number is given. Values without a mark were called inactive. Calls of active or inactive are those of the source. The call rests on the fitted dose curve; in most records, active means well fitted inhibition curve with a large enough effect; inconclusive means small, poorly fitted or top-dose-only effect; inactive means no such curve, though single readings can be large or run the other way.
Potency means the concentration at half of the fitted maximal effect.

A short description of this test: qHTS to identify inhibitors of the type 1 interferon - major histocompatibility complex class I in skeletal muscle: primary screen against the NCATS Mechanism Interrogation Plate v5.0 (MIPE) Libary (AID 1347411). Further: nearly all actives have a fitted effect of over 65% in size. Particulars: iHSKM cells + IFN-b, HiBiT-tagged MHC-I luminescence, 24 h; series mostly up to 45.8 µM. The gist of the method: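 Cells were genome-edited human myoblasts carrying a HiBit tag on endogenous HLA-B. They were treated with IFN-beta (4.0 ng/ml) and titrated compounds (top 46 uM) for 24 hrs before lytic HiBiT detection.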
With `N[C@H](CSC(c1ccccc1)(c1ccccc1)c1ccccc1)C(=O)O`, the Potency result is “inactive”. On to `O=C(Nc1cccc(Br)c1)c1cccc(S(=O)(=O)N2CCCCCC2)c1`, for which the Potency result is “inactive”. The same measure, in the same setting: for `COc1ccc(-c2coc3cc(O)cc(O)c3c2=O)cc1` the value was 16.5 µM (active). Still for that read-out and setting: the same measure for `CNC(=O)c1ccc2cc(C3(O)CCn4cncc43)ccc2c1` (configuration not stated): “inactive”; for `CCOC(=O)C1=C(N)Oc2ccc(Br)cc2C1C(C#N)C(=O)OCC` (configuration not stated): “inactive”; for `O=C(NOCC(O)CO)c1cc(Br)c(F)c(F)c1Nc1ccc(I)cc1F` (configuration not stated): “inactive”. On the same count and under the same terms, for `COc1cccc([C@@H](C)NCCCc2ccccc2Cl)c1` the value was “inactive”. As to `CCCCCN(C)CCC(O)(P(=O)(O)O)P(=O)(O)O`, the activity change, negative = inhibition was -11.6% [at 5.1 µM]. `CC1CCC(C(=O)N(c2cc(C#CC(C)(C)C)sc2C(=O)O)C2CCC(O)CC2)CC1` (configuration not stated): the Potency result is “inactive”.

For `NC(=O)c1ccc2nc(-c3ccc(Oc4ccc(Cl)cc4)cc3)[nH]c2c1`, the Potency entry was “inactive”.

As for `Cc1nc(N)sc1-c1ccnc(Nc2ccc(N3CCOCC3)cc2)n1`, the Potency is 3.7 µM (active).

Consider `COCCOC(=O)C1=C(C)NC2=C(C(=O)CC(c3ccccc3OC)C2)C1c1cccc(O)c1` (configuration not stated), for which the Potency result is “inactive”. The same measure, in the same setting: the same measure for `CC(=O)Nc1ccc([C@H](C)C(=O)Nc2ncc(C(C)C)s2)cc1`: 5.87 µM (active). Turning to `CCn1c(C(=O)N(C2CC2)C2CC2)cc2c3c(ncn3C)c(Nc3cc(C)n(C)n3)nc21`, the Potency entry is “inactive”.

For the compound `COc1cc2c(cc1OC)CN(CCc1ccc(NC(=O)c3cc(OC)c(OC)cc3NC(=O)c3cnc4ccccc4c3)cc1)CC2`, the Potency result was “inactive”.

In the case of `O=C(O)c1cc(O)c2c(c1)C(=O)c1cccc(O)c1C2=O`, the Potency entry was “inactive”. Turning to `CCCCCNC(=O)N1CCC(CN(Cc2ccc(Cl)cc2)Cc2ccc([N+](=O)[O-])s2)C1` (configuration not stated), the Potency result is “inactive”. On to `O=C(O)c1c(Cl)c(Cl)c(Cl)c(Cl)c1-c1c2cc(I)c(=O)c(I)c-2oc2c(I)c(O)c(I)cc12`, for which the Potency was 8.29 µM (active). Still for that read-out and setting: for `COc1cccc2c1CCCC2CCCN1CCN(C2CCCCC2)CC1` (configuration not stated) the value was “inactive”; for `c1ccc2c(Cc3c[nH]c4ccccc34)c[nH]c2c1`, “inactive”.

Take `Cc1ccc(/C=N/NC(=O)c2ccccc2Oc2ccccc2)o1`: the Potency result was “inactive”. For `O=C(NC1CCOCC1)c1ccc(-c2cc(-c3cn[nH]c3-c3ccccn3)ccn2)cc1`, the Potency entry was “inactive”. Turning to `O=c1cc(-c2cccc3c2Sc2ccccc2S3)oc(N2CCOCC2)c1`, the Potency entry was “inactive”. Same read-out and setting: the same measure for `O=C(NCc1ccncc1)C12C[C@H]3C[C@@H](C1)CC(c1ccc(Cl)cc1)(C3)C2`: “inactive”; for `O=C(Nc1ccccc1-c1cn2c(CN3CCNCC3)csc2n1)c1cnc2ccccc2n1`: 14.7 µM (active); for `CCNc1cc(NC2CCC(O)CC2)nc(Nc2ccc3c(ccn3Cc3ccccc3)c2)n1` (configuration not stated): “inactive”. On the same count and under the same terms, for `COCCOc1nc(-c2ccc(Cl)c(Cl)c2)n(-c2ccc(NC(=O)CCl)cc2)n1` the value was 5.23 µM (active). With `NC(=O)[C@@H](CCC(F)(F)F)N(Cc1ccc(-c2ncon2)cc1F)S(=O)(=O)c1ccc(Cl)cc1`, the Potency result is “inactive”.

Turning to `CC(=O)Oc1cc2c(s1)CCN(C(C(=O)C1CC1)c1ccccc1F)C2` (configuration not stated), the Potency entry was “inactive”. The same measure, in the same setting: for `O=C(O)c1ccc(-c2c[nH]c3ncc(-c4ccccc4)cc23)cc1C1CCCC1` the value was “inactive”; for `O=c1cc(N2CCOCC2)oc2c(-c3cccc4c3sc3ccccc34)cccc12`, “inactive”. `NS(=O)(=O)c1cccc2c1C(=O)c1cccc(O)c1C2=O`: the Potency was 0.415 µM (active).
